Measurements taken from ChEMBL document CHEMBL3988442, “University of Dundee, Small-Polar-MMV Screening Library” (2021).
Screen size: about 38,000 compounds; about 1,200 (3.2%) showed an effect of 50% or more. The median lay at about -58%. This excerpt belongs to a sample that is enriched for strong results.

System: Plasmodium falciparum
Test: Calibr Malaria Delayed Death Assay SOP
Assay type: functional, organism-based
Set-up: scale not given: in the data most compounds retested in dose-response had high values
Conditions: concentration 4.99e-06 (unit not given; other assays of the set use mol/L)

SMILES	Percent Effect
Cc1cccc2nc(CN3CCCC(C)C3)cc(=O)n12 (stereo unspecified)	-16.65%
CC(C)OCCN1CCN(c2ccc(Cl)cn2)CC1	-78.08%
CCC[C@H]1CN(Cc2cscn2)C[C@@H]1NC(=O)C1(COC)CCC1	-24.11%
O=c1[nH]c2cc3c(cc2cc1CN1CCCC1c1ccccn1)CCC3 (stereo unspecified)	-51.8%
c1ccc(-c2cc(CN3CCCCCC3c3ccco3)on2)nc1 (stereo unspecified)	-88.84%
O=S(=O)(Nc1ccc2c(c1)OCCO2)N1CCCCC1	-170%
CC(NC(=O)N1CCNC(=O)CC1)c1c(F)cccc1Cl (stereo unspecified)	-91.59%
Cn1[nH]c(Br)c2/c(=N\CCN)ncnc1-2	-80.01%
CN(Cc1noc(C2CC2)n1)CC1CCN(CCO)CC1	-111.1%
CC(C)c1ccc(S(=O)(=O)Cc2nc(N)nc(N(C)C)n2)cc1	-42.62%
CC(C)(C)n1cc(C2=CCN(CCc3ccccc3)CC2)cn1	67.25%
CN1CCCC1CCn1ccnc1-c1nc2ccccc2[nH]1 (stereo unspecified)	72.06%
O=C(NCC(=O)N1CCCC1Cc1cccc(F)c1)C1CCCC1 (stereo unspecified)	-29.53%
Clc1ccc(C(CNCc2ccncc2)n2cccn2)cc1 (stereo unspecified)	-53.83%
COc1ccccc1CC(=O)N1CC[C@H](O)[C@]2(CCCO2)C1	-156.8%
O=C(c1scc2c1OCCO2)N1CCOC(Cc2ccc(F)cc2)C1 (stereo unspecified)	-16.04%
C[C@]1(O)CCN(Cc2c[nH]cn2)C[C@@H]1Oc1cccc(F)c1	-164.2%
CN(Cc1ccco1)Cc1cncc2c1CCN(S(C)(=O)=O)C2.Cl.Cl	-71.86%
Cn1cnnc1C1CCCN1C(=O)Nc1cccc(OC(F)F)c1 (stereo unspecified)	-73.45%
CCc1ccc(CN(CCN(C)C)Cc2ccc(C)s2)nc1	91.79%
CN(C)c1ccc(C(=O)NCC2(c3ccccc3)CCOCC2)cc1	-48.74%
O=c1[nH]c(NC2CCCC2)nc2nccc(-c3ccsc3)c12	67.56%
CN(C)[C@H]1CCCCN(Cc2cnc(NCc3ccccc3)nc2)C1	-25.46%
O=C(Cc1ccccc1Cl)NCCN1CCC(c2cccs2)CC1	62.17%
CC(=O)N1CCC2(CC1)CN(C(=O)c1cccnc1)c1ccc(F)cc12.O=C(O)C(F)(F)F	-38.16%
CN(C)CC1(O)CCCN(Cc2ccccc2OCC(=O)N(C)C)C1 (stereo unspecified)	-89.01%

SMILES	Percent Effect
CC(O)CNCc1ccccc1C(F)(F)F.Cl (stereo unspecified)	-50.42%
Cc1ccc(Cl)c(C)c1NC(=O)N1CCCN(Cc2ccccn2)CC1	-12.1%
Cc1ccc(C2(CN(C)Cc3c(C)nn(C)c3C)CCNCC2)nc1	16.34%
Cc1cc2nc(C(C)C)cc(N3CCN(c4ccc(O)cc4)CC3)n2n1	-69.46%
O=C1CNc2ncnc(Nc3cnn(Cc4cccc(F)c4)c3)c2N1	-137.4%
COc1ccc(CN2C[C@@H](CN(C)C)[C@@H](CO)C2)c(Cl)c1OC	-21.55%
CCN1CCN(c2ccc(NC(C)c3nc(C(C)C)no3)c(C)c2)CC1 (stereo unspecified)	-29.45%
CN1CCN(c2ccc(NC(=O)c3cccs3)c(C(F)(F)F)c2)CC1	73.25%
CC[C@H]1CN2CC[C@H]1C[C@@H]2CNC(=O)Nc1cccc(C#N)c1	-82.85%
COc1ccc2nnc(CCC(=O)Nc3nc4c(s3)CCCCC4)n2n1	-7.858%
Cc1nc(COC[C@@]23CCC[C@@H]2CN(Cc2nccs2)C3)cs1.O=C(O)C(F)(F)F	-17.19%
CC(NC(=O)CSCC(N)=O)c1ccc(Oc2ccccc2)cc1 (stereo unspecified)	-26.87%
Cc1nnc(C2CCN(C(=O)c3ccsc3)CC2)s1	-17.33%
c1ccc(COCC2CN(Cc3ccsc3)Cc3nccn3C2)nc1 (stereo unspecified)	1.035%
CC(C)Oc1ncnc2c1CCN(Cc1ccc(F)cc1)CC2.O=C(O)C(F)(F)F	69.87%
Cc1ccc(S(=O)(=O)NCC2CNCCOC2)cc1Cl (stereo unspecified)	47.92%
Cc1n[nH]cc1CNC1CCN(c2cccc(C(F)(F)F)c2)CC1	62.67%
CCC(C)C(=O)N(CC(=O)OC)c1cccc(C)n1 (stereo unspecified)	-66.48%
Cn1cc(CN2CCCC(CCc3ccccc3C(F)(F)F)C2)cn1 (stereo unspecified)	87.33%
Oc1cccc(-c2cc(C3CCN(Cc4cncnc4)C3)ccn2)c1 (stereo unspecified)	-16.47%
Cn1ncc2c1CCCC2NCc1ccc(OCc2cccnc2)cc1 (stereo unspecified)	4.43%
CC(C)c1n[nH]c(C2CN(C(=O)c3cc(C(N)=O)cs3)CCO2)n1 (stereo unspecified)	-7.804%
COc1ccccc1N1CCN(C(=O)CCc2nncn2C)C(C)C1 (stereo unspecified)	-70.09%
Cc1ccc(NCc2cccc3cn[nH]c23)cc1OC1CCOC1 (stereo unspecified)	18.44%
CN1CCN(Cc2ccccc2CNC(=O)c2cc(Cl)ccc2F)CC1	65.2%
